POLI inh – DNA polymerase iota (human) inhibition; Q9UNA4; Potency, µM (titrated, usually from 115 µM), without a hit: at the top dose activity, negative = inhibition, actives largely listed as inhibitors; Pol iota fluorescent replication assay, 10 min; hit rate 1% among 390,000
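Pol iota at 10 nM preincubated 15 min with compounds at room temperature; reaction started with fluorescent substrate, 50 nM final. Fluorescence read kinetically at 0 and 10 min; buffer-only wells as negative control.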
KAT2A inh – GCN5L2 (KAT2A) acetyltransferase inhibition. AID 504327. Q92830. GCN5L2 HAT assay, ThioGlo1 CoA-SH fluorescence. Potency, µM (top dose mostly 58.9 µM), without a hit: top-dose activity change, negative = inhibition, usual class: inhibitors. hit rate 0.21% among 390,000; further: on the % scale 0 is the no-effect control and ±100 the full control effect
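Titration-based screen in which CoA formation is detected via maleimide probe ThioGlo1 (50uM) turning fluorescent on thiol reaction; substrates H3(1-25) 75uM and acetyl-CoA 70uM, GCN5L2 20nM, 20 min incubation at room temperature.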
Pol kappa inh-1 – inhibitors of human DNA polymerase kappa; Potency, µM (top dose mostly 107 µM), for inactives: at the highest dose activity, negative = inhibition, usual class: inhibitors; purified Pol kappa, fluorescent DNA synthesis assay, 10 min; hit rate 0.53% among 400,000; Q9UBT6; further: on the % scale 0 is the no-effect control and ±100 the full control effect
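First, compounds were pin-transferred onto 10 nM Pol kappa. After 15 min at room temperature, substrate was added to 50 nM final. Fluorescence was then measured kinetically at 0 and 10 min.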
POLB inh – DNA polymerase beta (human) inhibition; hit rate 1.3% among 340,000; Pol beta primer extension/strand displacement, fluorescence kinetic; Potency, µM (highest dose often 114 µM), for inactives: at the top dose activity change, negative = inhibition, most hits filed as inhibitors; further: on the % scale 0 is the no-effect control and ±100 the full control effect
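Pol beta (10 nM) and compounds were preincubated 15 min at room temperature, then 50 nM substrate (final) started primer extension/strand displacement. Reads were taken at 0 and 10 min; concentration-response data were fitted to a four-parameter Hill equation.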
Pol eta inh-1 – blocks human DNA polymerase eta activity; hit rate 1.2% among 390,000; Q9Y253; Potency, µM (highest dose often 114 µM), inactives show at the highest dose activity change, negative = inhibition, hits mostly inhibitors; recombinant Pol eta, fluorescent DNA replication assay; further: on the % scale 0 is the no-effect control and ±100 the full control effect
Target sequence (Q9Y253 whole entry, looked up): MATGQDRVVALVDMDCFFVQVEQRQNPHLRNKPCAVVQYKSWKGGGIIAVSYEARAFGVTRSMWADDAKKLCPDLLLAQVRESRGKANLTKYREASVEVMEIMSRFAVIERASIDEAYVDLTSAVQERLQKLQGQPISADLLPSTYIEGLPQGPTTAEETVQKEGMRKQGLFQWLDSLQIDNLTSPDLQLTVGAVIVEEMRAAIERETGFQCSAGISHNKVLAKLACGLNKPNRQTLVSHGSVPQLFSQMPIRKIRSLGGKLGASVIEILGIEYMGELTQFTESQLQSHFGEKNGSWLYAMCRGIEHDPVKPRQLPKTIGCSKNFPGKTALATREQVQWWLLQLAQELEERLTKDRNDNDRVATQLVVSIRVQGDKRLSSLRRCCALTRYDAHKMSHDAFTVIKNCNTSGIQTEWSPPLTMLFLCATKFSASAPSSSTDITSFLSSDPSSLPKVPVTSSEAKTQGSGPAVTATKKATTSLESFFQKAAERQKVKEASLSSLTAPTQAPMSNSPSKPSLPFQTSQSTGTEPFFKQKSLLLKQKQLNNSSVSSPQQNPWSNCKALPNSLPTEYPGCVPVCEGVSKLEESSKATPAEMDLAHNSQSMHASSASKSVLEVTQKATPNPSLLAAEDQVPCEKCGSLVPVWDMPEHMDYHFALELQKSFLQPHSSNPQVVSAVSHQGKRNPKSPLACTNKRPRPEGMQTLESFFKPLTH
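Pol eta (10 nM) was preincubated with compounds for 15 min at room temperature, after which fluorescent replication substrate (50 nM final) was added to start the reaction. Fluorescence was read kinetically at 0 and 10 min.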
GLS inh – glutaminase GLS (human) inhibition; Potency, µM (doses to about 45.5 µM), for the others: at the highest dose activity change, negative = inhibition, usual class: inhibitors; O94925; hit rate 0.21% among 410,000; GLS enzymatic activity, qHTS titration; further: on the % scale 0 is the no-effect control and ±100 the full control effect
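hKGA in 45 mM KH2PO4 pH 8.2, 0.02% Tween-20 with pin-transferred compounds; 1 mM L-glutamine (stock) plus glutamate oxidase/HRP/Amplex Red coupling added. Fluorescence read initially and after 30 min at RT.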
PGK validate – blocks T. brucei phosphoglycerate kinase; shares compounds with Pol kappa inh-1; hit rate 79% among 500; AID 686980; TbPGK coupled GAPDH assay, Kinase-Glo luminescence; Potency, µM (titrated, usually from 57.5 µM), without a hit: top-dose activity change, negative = inhibition, hits mostly inhibitors; further: on the % scale 0 is the no-effect control and ±100 the full control effect; nearly all actives have a fitted effect of over 65% in size
Pol iota confirm – Inhibitors of human DNA polymerase iota, confirmation. shares compounds with Pol kappa inh-1. Pol iota primer extension, TAMRA/BHQ fluorescence. Potency, µM, hits mostly inhibitors. hit rate 77% among 1,500. AID 720496
Pol kappa inh-2 – confirmation of human DNA polymerase kappa inhibitors | purified Pol-kappa, fluorescent strand-displacement substrate | shares compounds with Pol eta inh-1 | Potency, µM, most hits filed as inhibitors | AID 720501 | hit rate 76% among 920
Pol eta inh-2 – Pol eta (human) inhibition, cherry-pick confirmation. AID 720502. hit rate 64% among 2,600. shares compounds with Pol eta inh-1. Pol eta primer extension, TAMRA/BHQ fluorescence, 10 min. Potency, µM, most hits filed as inhibitors
Starred values were filed as active, the others as inactive; ? = inconclusive; . = not tested or not shown; [ ] = dose if it differs, or a comment. An excerpt weighted towards active compounds, which were near 2.4% of everything screened. The call rests on the fitted dose curve; in most records, active means well fitted curve in the direction sought with a large enough effect; inconclusive means small, poorly fitted or top-dose-only effect, or another doubt; inactive means no such curve, though single readings can be large; an effect the other way counts as inactive or inconclusive. Potency means the concentration at half of the fitted maximal effect.

SMILES | POLI inh | KAT2A inh | Pol kappa inh-1 | POLB inh | Pol eta inh-1 | GLS inh | Pol iota confirm | Pol eta inh-2 | others
CCOC(=O)C1(Cc2cccc(F)c2)CCN(C(=O)C2CCOCC2)CC1 | 42% | -26% | 6% | 9% | -21% | 9% | . | .
Cc1ccc(OCc2ccc(C(=O)O)o2)cc1C | -22% | -15% | -7% | 29% | 5% | 3% | . | .
C/C(=N\Nc1ccc(Cl)c(C(=O)O)c1)c1ccc[nH]1 | 45µM* | -6% | 45µM* | 32µM* | 14µM* | 1% | 53* | 27*
Cc1cccc(OCC(=O)Nc2cccc(C(=O)OCc3cc(=O)n4c(C)csc4n3)c2)c1 | -21% | -3% | 1%[60.1 µM] | -1% | -8% | -2% | . | .
Oc1ccc(/C=N/N=C/c2ccc(O)c(O)c2)cc1O | 1.3µM* | -5% | 0.89µM* | 0.45µM* | 0.71µM* | ? | 6.7* | 4.3* | PGK validate=1.3µM*;Pol kappa inh-2=4.7*
CC(C)(C)n1ncc2c(=O)n(Cc3cccc(OC(F)F)c3)cnc21 | -1% | . | -9% | . | . | . | . | .
COc1ccccc1N1CCN(c2ncnc3onc(C)c23)CC1 | 8% | 4% | -6%[60.1 µM] | 34% | -14% | ? | . | .
O=C(N/N=C/c1cc(Cl)c(O)c(Cl)c1)c1cc2c(ccc3ccccc32)o1 | ? | ? | ? | 28µM* | 22µM* | ? | ? | 43* | Pol kappa inh-2=75*
CN(C)c1ccc(/C=C/c2ccnc3c(O)ccc(O)c23)cc1 | 5% | . | 10% | . | . | . | . | .
CS(=O)(=O)c1ccc(C(=O)OCC(=O)NC2CCS(=O)(=O)C2)cc1[N+](=O)[O-] (stereo not given) | 28% | -1% | -6% | 19% | ? | 1% | . | .
Nc1ccc2c(c1Cl)C(=O)c1ccc(N)c(Cl)c1C2=O | ? | ? | ? | 2µM* | 8.9µM* | -33% | 17* | 43*
Cc1ccc(-c2nc3c4ccccc4[nH]c(=O)n3n2)cc1 | 26% | -8% | 12% | -20% | ? | -4% | ? | ?
COc1ccc(NC(=O)/C(C#N)=C\c2ccc(OCc3ccc(C(=O)O)cc3)c(OC)c2)cc1 | 32µM* | ? | -4% | 8% | ? | 0% | ? | ?
CC(N)COC(=O)C(CCCCN)NC(=O)Cc1c(-c2ccc3ccccc3c2)[nH]c2c1ccc1ccccc12 (stereo not given) | . | -12% | -12%[12 µM] | . | . | . | . | .
CCn1c(SCC(=O)O)nc2sc3c(c2c1=O)CCC3 | ? | -24% | ? | 14µM* | 13µM* | ? | 67* | 48*
CC(=O)Nc1ccc2c(COC(=O)CC3Sc4ccccc4NC3=O)cc(=O)oc2c1 (stereo not given) | ? | -7% | 35µM* | 7.9µM* | 20µM* | ? | 60* | 48*
COc1ccc(CN2C=C3C(=O)C(C)(OC(=O)C4CCCC4)C(=O)C=C3C=C2c2ccsc2)cc1 (stereo not given) | -4% | 1% | -34% | -17% | 4% | -5% | . | .
CCN(Cc1ccccc1)S(=O)(=O)c1cc(Br)cc2c1N(C(=O)C1CC1)CC2 | 17% | -4% | -8% | -1% | -9% | 0% | . | .
COCCN1C(=O)c2oc3ccccc3c(=O)c2C1c1ccc(OC)c(OC)c1 (stereo not given) | ? | 2% | 79µM* | -1% | 22µM* | -6% | 84* | ?
Nc1cccc2c(O)cc(S(=O)(=O)O)cc12 | 3.2µM* | . | 8.9µM* | . | 2.8µM* | 2.8µM* | 6.7* | 6* | PGK validate=5.2µM*;Pol kappa inh-2=2.7*
COc1cccc2c1C(=O)c1c(O)c3c(c(O)c1C2=O)C[C@](O)(C(C)=O)C[C@H]3O[C@@H]1C[C@@H](N)[C@@H](O)[C@@H](C)O1 | 16µM* | -2% | 35µM* | . | 40µM* | 9% | 17* | 85* | Pol kappa inh-2=34*
O=C(N/N=C/c1ccc([N+](=O)[O-])o1)c1cc2c(ccc3ccccc32)o1 | ? | -15% | -25% | 3.2µM* | 32µM* | -5% | 27* | 19*
Cc1cc(/C=C(/C#N)C(=O)Nc2ccccc2)c(C)n1-c1cccnc1 | 2% | -6% | 4% | 73% | 0% | 4% | . | .
CN(C)/C=C/C(=O)c1ccc(OCCN(C)c2ccccn2)cc1 | -20% | -7% | -7% | -1% | 0% | 9% | . | .
O=C(Nc1cc(OC(=O)C(F)(F)F)c2nonc2c1OC(=O)C(F)(F)F)C(F)(F)F | -5% | . | -17% | . | . | . | . | .
SMILES | POLI inh | KAT2A inh | Pol kappa inh-1 | POLB inh | Pol eta inh-1 | GLS inh | Pol iota confirm | Pol eta inh-2 | others
O=C(O)C(c1ccccc1)N1C(=O)c2cccc3cccc(c23)C1=O (stereo not given) | -5% | 0% | -1% | 31% | 0% | 0% | . | .
COc1ccc(C)cc1NC(=O)C1CCN(S(=O)(=O)c2cc(Br)cc3c2N(C(C)=O)CC3)CC1 | -10% | 3% | -1% | ? | -10% | -1% | . | .
O=S(=O)(c1cc(O)ccc1O)c1cccc2c(S(=O)(=O)c3cc(O)ccc3O)cccc12 | 7.9µM* | ? | 18µM* | . | 4.5µM* | 8% | 8.4* | 15* | PGK validate=3.7µM*;Pol kappa inh-2=9.5*
O=C(N/N=C/c1cccc([N+](=O)[O-])c1)c1ccc(Br)cc1 | ? | 1% | ? | -29% | -16% | 1% | . | .
Nc1ccc(Nc2ccccc2)c(S(=O)(=O)O)c1 | 11µM* | -17% | 79µM* | 11µM* | 16µM* | ? | 47* | 38* | Pol kappa inh-2=8.4*
COC(=O)c1ccccc1NC(=O)CCS(=O)(=O)c1ccc(Br)cc1 | -99% | -9% | 20µM* | 2.5µM* | 3.5µM* | ? | 21* | 27* | PGK validate=?;Pol kappa inh-2=15*
O=C1NC(=Nc2ccc(O)cc2)S/C1=C/c1ccco1 | 7% | -4% | -34% | ? | -10% | 15% | . | .

Source: PubChem
